Screen size: about 5,500 compounds; about 2,000 (36%) were called active. About 18% were inconclusive and are not listed. Cut-off read from the data, not from the text of the source: active = normalized growth mostly below about 0.91 (no sharp cut-off); inconclusive = no clear call, values can overlap the other calls; inactive = mostly above about 0.92. This is one part of the list.
Assay: chemical genetic growth profiling, strain panel (AID 1159580);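 note: tested at 20 µM; growth read once vehicle control cultures reached saturation at 30 °C; 1 = growth at the plate median or of vehicle wells; lower values mean less growth of the strain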
Conditions: S. cerevisiae deletion strains, growth OD

Measured: normalized growth

COc1ccc(-c2coc3cc(OC)cc(OC)c3c2=O)cc1
inactive: locus YAL021C, strain ccr4, active compounds read low 1 | locus YAL026C, strain drs2, active compounds read low 0.985 | locus YAL030W, strain snc1, active compounds read low 0.987 | locus YBL061C, strain skt5, active compounds read low 0.972 | locus YBR009C, strain hhf1, active compounds read low 0.988 | locus YBR023C, strain chs3, active compounds read low 0.97 | locus YBR171W, strain sec66, active compounds read low 0.994 | locus YBR231C, strain swc5, active compounds read low 0.989 | locus YBR279W, strain paf1, active compounds read low 0.993 | locus YCL011C, strain gbp2, active compounds read low 0.979 | locus YCL016C, strain dcc1, active compounds read low 0.997 | locus YCL061C, strain MRC1, active compounds read low 0.989 | locus YCL069W, strain vba3, active compounds read low 0.996 | locus YCR088W, strain abp1, active compounds read low 0.991 | locus YDL005C, strain med2, active compounds read low 1 | locus YDL040C, strain nat1, active compounds read low 0.987 | locus YDR001C, strain nth1, active compounds read low 0.984 | locus YDR069C, strain doa4, active compounds read low 1 | locus YDR137W, strain rgp1, active compounds read low 0.974 | locus YDR159W, strain sac3, active compounds read low 0.987 | locus YDR195W, strain ref2 1.04 | locus YDR297W, strain sur2, active compounds read low 0.983 | locus YDR334W, strain swr1, active compounds read low 1 | locus YDR335W, strain msn5, active compounds read low 0.997 | locus YDR392W, strain spt3, active compounds read low 0.843 | locus YEL003W, strain gim4, active compounds read low 0.987 | locus YEL037C, strain rad23, active compounds read low 0.988 | locus YEL061C, strain CIN8 (second series), active compounds read low 0.99 | locus YER015W, strain faa2, active compounds read low 0.99 | locus YER016W, strain bim1, active compounds read low 0.99 | locus YER111C, strain swi4, active compounds read low 0.991 | locus YER155C, strain BEM2 (second series), active compounds read low 0.946 | locus YFR010W, strain ubp6, active compounds read low 1 | locus YGL167C, strain pmr1, active compounds read low 0.982 | locus YGL173C, strain kem1, active compounds read low 0.98 | locus YGL227W, strain vid30, active compounds read low 0.992 | locus YGL240W, strain doc1, active compounds read low 0.982 | locus YGL253W, strain hxk2, active compounds read low 0.995 | locus YHR013C, strain ard1, active compounds read low 0.96 | locus YHR027C, strain rpn1, active compounds read low 0.994 | locus YHR142W, strain chs7, active compounds read low 0.93 | locus YJL092W, strain hpr5, active compounds read low 0.991 | locus YJL095W, strain BCK1 (second series), active compounds read low 1.01 | locus YJL115W, strain asf1, active compounds read low 0.996 | locus YJL129C, strain trk1, active compounds read low 0.969 | locus YJL154C, strain vps35, active compounds read low 0.998 | locus YJL164C, strain tpk1, active compounds read low 0.981 | locus YJL166W, strain qcr8, active compounds read low 0.986 | locus YJL187C, strain SWE1, active compounds read low 0.988 | locus YKL160W, strain elf1, active compounds read low 0.986 | locus YKR026C, strain gcn3, active compounds read low 0.988 | locus YKR091W, strain srl3, active compounds read low 0.989 | locus YLL001W, strain dnm1, active compounds read low 0.976 | locus YLL026W, active compounds read low 0.987 | locus YLL041C, strain sdh2, active compounds read low 0.991 | locus YLR027C, strain aat2, active compounds read low 0.998 | locus YLR221C, strain rsa3, active compounds read low 0.978 | locus YLR258W, strain gsy2, active compounds read low 0.987 | locus YLR262C, strain YPT6 (second series), active compounds read low 0.968 | locus YLR320W, strain mms22, active compounds read low 0.971 | locus YLR342W, strain FKS1, active compounds read low 0.994 | locus YLR357W, strain rsc2, active compounds read low 0.988 | locus YLR370C, strain arc18, active compounds read low 0.992 | locus YLR384C, strain iki3, active compounds read low 0.987 | locus YML120C, strain ndi1, active compounds read low 0.989 | locus YMR058W, strain fet3, active compounds read low 0.987 | locus YMR125W, strain sto1, active compounds read low 1.01 | locus YMR129W, active compounds read low 0.987 | locus YMR205C, strain PFK2, active compounds read low 0.959 | locus YMR231W, strain pep5, active compounds read low 0.977 | locus YNL071W, strain lat1, active compounds read low 0.988 | locus YNL209W, strain ssb2, active compounds read low 0.995 | locus YNL248C, strain rpa49, active compounds read low 0.999 | locus YNL322C, strain KRE1 (second series), active compounds read low 0.994 | locus YNR049C, strain mso1, active compounds read low 1 | locus YOR001W, strain rrp6, active compounds read low 1.01 | locus YOR070C, strain gyp1, active compounds read low 1.01 | locus YOR080W, strain dia2, active compounds read low 1 | locus YOR083W, strain WHI5, active compounds read low 0.984 | locus YOR106W, strain vam3, active compounds read low 0.974 | locus YOR265W, strain rbl2, active compounds read low 0.984 | locus YOR270C, strain vph1, active compounds read low 0.885 | locus YOR290C, strain snf2, active compounds read low 0.948 | locus YPL051W, strain arl3, active compounds read low 0.972 | locus YPL078C, strain atp4, active compounds read low 0.975 | locus YPL106C, strain sse1, active compounds read low 0.964 | locus YPL240C, strain hsp82, active compounds read low 0.984

Source: PubChem BioAssay AID1159580 (chemical genetic matrix, 2015)
